In the supplement of paper PMC6555819 one finds PBM binding z-score data, which are given here for 8 sequences.

Common to all, as to assay: PBM binding z-score (relative to random genomic background probes); higher = stronger binding; sequences stand for … in GC…GCGATTGACAGCGTAGAATGAAGG
The test system of assay [1] is FXR:RXRa (NR concentration 270 nM, RXRa partner concentration 90 nM). Put shortly: (§1)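 Each nuclear receptor dimer, without ligand, was incubated for 1 h on custom Agilent 4×180K protein-binding microarrays. Binding was detected with antibodies against each partner (one per run), and scanned fluorescence was regression-normalized. The binding z-scores are referenced to random human genomic background probes.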

Assay [2] has as its system LXRa homodimer (NR concentration 270 nM). Put shortly:
as §1

In assay [3] the test system is LXRb homodimer (NR concentration 270 nM). An outline of the steps:
as §1

For assay [4], the system named is PPARg:RXRa (NR concentration 180 nM, RXRa partner concentration 90 nM). An outline of the steps: as §1
Assay [5] relates to PPARg:RXRa 270nM:90nM, anti-RXR (NR concentration 270 nM, RXRa partner concentration 90 nM). An outline of the steps:
as §1

For assay [6], the system named is PPARg:RXRa 30nM:10nM, anti-RXR (NR concentration 30 nM, RXRa partner concentration 10 nM). Put shortly: as §1
The subject of assay [7] is PPARg:RXRa 90nM:30nM, anti-RXR (NR concentration 90 nM, RXRa partner concentration 30 nM). An outline of the steps: as §1
For assay [8], the system named is PPARg:RXRa DBDmut IVT, anti-RXR (DBD mutation: RXRa K156A/R161A, NR concentration 270 nM, RXRa partner concentration 90 nM). An outline of the steps: as §1
Assay [9] relates to PPARg:RXRa IVT, anti-PPARg (NR concentration 270 nM, RXRa partner concentration 90 nM). Put shortly:
as §1

Assay [10] concerns PPARg DBDmut:RXRa IVT, anti-PPARg (DBD mutation: PPARg1 K132A/R137A, NR concentration 270 nM, RXRa partner concentration 90 nM). Put shortly:
as §1

For assay [11], the system named is PPARg DBDmut IVT, anti-PPARg (DBD mutation: PPARg1 K132A/R137A, NR concentration 270 nM). Put shortly:
as §1

Assay [12] concerns PPARg homodimer (NR concentration 180 nM). An outline of the steps:
as §1

Assay [13] relates to PXR:RXRa (NR concentration 270 nM, RXRa partner concentration 90 nM). An outline of the steps:
as §1

For assay [14], the system named is PXR homodimer (NR concentration 270 nM). Put shortly:
as §1

The test system of assay [15] is RARa:RXR (NR concentration 270 nM, RXRa partner concentration 90 nM). Put shortly: as §1
Assay [16] has as its system RARa homodimer (NR concentration 270 nM). An outline of the steps:
as §1

The subject of assay [17] is RARb:RXRa (NR concentration 270 nM, RXRa partner concentration 90 nM). Put shortly:
as §1

For assay [18], the system named is RARb homodimer (NR concentration 270 nM). An outline of the steps:
as §1

Assay [19] has as its system PPARa:RXRa (NR concentration 270 nM, RXRa partner concentration 90 nM). An outline of the steps:
as §1

Turning to TATCAAAGTTCAAAGGTAACGTAAGTATCCACAC, the PBM binding z-score in [1] worked out at 6.87; in assay [2] it was 6.56; in assay [3], 3.08; in [4], 6.12; in assay [5], 6.03; in [6], 3.65. Moreover, the PBM binding z-score in assay [7] was determined as 5.24; in assay [8], 0.181; in assay [9], 2.37; in assay [10], 1.61; in [11] it was 1.66; in [12], 2.55. Further, the PBM binding z-score in assay [13] was 5.83; in [14] it was 4.87; in [15], 6.67; in assay [16] it was 2.48; in [17], 5.07; in assay [18], 3.91.
Consider CCTACTGGGCCACTAAAGGTCATTGATTCAGTGA, for which the PBM binding z-score in assay [1] came to 3.27; in assay [2], 8.29; in assay [3], 1.27; in assay [4] it was 4.06; in [5], 4.89; in [6], 2.26. The PBM binding z-score in [7] came to 4.15; in assay [8] it was 5.49; in assay [9], 5.37; in assay [10] it was 0.801; in assay [11], 0.225; in assay [12] it was 3.43. In addition, the PBM binding z-score in [13] came out at 5.12; in assay [14], 1.79; in assay [15] it was 5.18; in assay [16] it was 1.26; in assay [17], 3.89; in assay [18] it was 4.55.
On to ATCGAAAGGTCGTGAGGTAAGTATACAGAAAGGC, for which the PBM binding z-score in assay [1] came out at 5.54; in assay [2], 0.488; in assay [3] it was 0.774; in assay [4], 4.03; in assay [5], 4.37; in [6] it was 1.57. For the same sequence, the PBM binding z-score in [7] amounted to 3.06; in assay [8], 0.266; in assay [9], 2.1; in [10] it was 1.96; in assay [11], 0.952; in assay [12] it was 2.1. The PBM binding z-score was found to be 3.42 in assay [13]; 0.535 in assay [14]; 4.43 in assay [15]; 1.16 in assay [16]; 3.99 in [17]; 2.76 in assay [18].
As to CCTACTGGGCCAAAAAGGTCATTGATGCCGATAA, the PBM binding z-score is 3.46 in assay [1]; 3.19 in assay [2]; -0.142 in [3]; 3.35 in [4]; 3.98 in assay [5]; 1.41 in [6]. Besides, the PBM binding z-score in assay [7] was 3.38; in [8] it was 3.88; in assay [9] it was 3.76; in assay [10], -0.582; in assay [11], -0.854; in assay [12], 3.07. Moreover, the PBM binding z-score stood at 4.63 in assay [13]; 3.96 in [14]; 4.97 in [15]; 0.857 in assay [16]; 3.97 in [17]; 4.43 in assay [18].
On to AGAATGAGGTTACCAAAGGTCAGGGAAACGCTTG, for which the PBM binding z-score in assay [1] is 6.02; in assay [2], 8.17; in [3] it was 0.893; in assay [4] it was 5.51; in [5] it was 5.63; in assay [6], 3.27. Besides, the PBM binding z-score came out at 4.99 in [7]; 4.16 in assay [8]; 4.54 in assay [9]; 1.08 in assay [10]; 0.912 in assay [11]; 4.43 in [12]. For the same sequence, the PBM binding z-score in assay [13] was determined as 6.1; in [14], 1.49; in [15] it was 6.53; in [16], 1.28; in assay [17], 4.91; in [18], 5.13.
For the sequence CCTACTGGGCCATTCAGAGGTCAATGATCATATG, the PBM binding z-score in assay [1] was found to be 2.47; in assay [2], 4.81; in [3], 0.521; in assay [4], 2.59; in assay [5], 3.02; in assay [6] it was 0.908. The PBM binding z-score in assay [7] is 2.2; in [8], 4.08; in assay [9], 4.62; in assay [10], 0.0847; in assay [11], -0.339; in assay [12], 1.92. Further, the PBM binding z-score came to 3.89 in assay [13]; 0.827 in [14]; 3.93 in assay [15]; 0.374 in [16]; 3.42 in assay [17]; 4.28 in assay [18].
As for TCTAGTTGGTCACGGAGGTCACAAACGACGGGTA, the PBM binding z-score in [1] was found to be 2.95; in assay [2], 2.21; in [3], 0.892; in assay [4], 3.15; in assay [5] it was 3.83; in assay [6], 3.19. The PBM binding z-score was found to be 3.12 in assay [7]; 2.44 in assay [8]; 3.96 in assay [9]; 0.857 in assay [10]; 0.878 in [11]; 2.5 in assay [12]. Moreover, the PBM binding z-score came out at 4.3 in assay [13]; 1.25 in assay [14]; 4.32 in [15]; 1.68 in [16]; 3.66 in assay [17]; 4.21 in assay [18].
As for CCGAGAAGGTTACGAGGGGGCATTCAGTGCGAAT, the PBM binding z-score in assay [1] turned out to be 4.03; in [2], 1.76; in assay [19], 4.3; in assay [4], 1.9; in [5] it was 2.99; in [6], 0.996. Also, the PBM binding z-score stood at 1.72 in assay [7]; 1.32 in assay [8]; 2.5 in assay [9]; 2.11 in assay [12]; 5.85 in [13]; 5.71 in assay [14]. Further, the PBM binding z-score in [15] is 4.07; in [16], 0.612; in [17], 3.24; in assay [18] it was 2.66.
